Measurements taken from PubChem BioAssay (NCATS).
Calls of active or inactive are those of the source. The call rests on the fitted dose curve; in most records, active means well fitted inhibition curve with a large enough effect; inconclusive means small, poorly fitted or top-dose-only effect; inactive means flat fitted curve, though single readings scatter.

Molecular target: DNA dC->dU-editing enzyme APOBEC-3G (Homo sapiens) (UniProt Q9HC16)
Experiment: qHTS for inhibitors of Vif-A3G interactions: Validation (AID 588379); on activity change, negative = inhibition: 0% is about no effect
Conditions: Vif-A3G protein interaction assay; series mostly up to 46.1 µM; activity change, negative = inhibition: at the top concentration
From the text: The recent discovery and characterization of host restriction factors, which provide a potent defense to invading retroviruses, has provided new targets for antiviral drug development. APOBEC3G (A3G) and APOBEC3F (A3F) are potent cytidine deaminases that block HIV-1 replication; HIV-1 expresses the Vif protein, which counteracts A3G and A3F by binding to them and inducing their proteasomal degradation.
The Vif-A3G and Vif-A3F interactions provide two potential targets for development of small molecules which can interfere with the ability of Vif to degrade A3G or A3F. […] To identify inhibitors that can interfere with Vif mediated degradation of A3G and A3F, we have developed Hela cell lines that stably express A3G or A3F tagged with eYFP at the C-terminal end (A3G-eYFP or A3F-eYFP, respectively) and Vif. In the absence of an inhibitor, Vif induces degradation of A3G-eYFP and A3F-eYFP, and the cells are not fluorescent. In the presence of an inhibitor, it is expected that Vif will be unable to degrade A3G-eYFP and/or A3F-eYFP, resulting in an increase in yellow fluorescence. In this assays Vif A3G was screened against the Molecular Library Small Molecile Repository (MLSMR).
NIH Chemical Genomics Center [NCGC]
NIH Molecular Libraries Probe Centers Network [MLPCN]
Assay Submitter (PI): Vinay Pathak, National Cancer Institute
5 uL of 700 cells/well of A3G-YFP cells are dispensed into black, clear bottom plates. The plates are incubated overnight at 37 deg C. 23 nL of compounds are added by pintool. The plates are incubated overnight at 37 deg C and then read on the TTP Acumen (Ex 488/ Em 500-530).
Potency means the concentration at half of the fitted maximal effect.

DNA dC->dU-editing enzyme APOBEC-3G (Homo sapiens), sequence (Q9HC16 whole entry, looked up): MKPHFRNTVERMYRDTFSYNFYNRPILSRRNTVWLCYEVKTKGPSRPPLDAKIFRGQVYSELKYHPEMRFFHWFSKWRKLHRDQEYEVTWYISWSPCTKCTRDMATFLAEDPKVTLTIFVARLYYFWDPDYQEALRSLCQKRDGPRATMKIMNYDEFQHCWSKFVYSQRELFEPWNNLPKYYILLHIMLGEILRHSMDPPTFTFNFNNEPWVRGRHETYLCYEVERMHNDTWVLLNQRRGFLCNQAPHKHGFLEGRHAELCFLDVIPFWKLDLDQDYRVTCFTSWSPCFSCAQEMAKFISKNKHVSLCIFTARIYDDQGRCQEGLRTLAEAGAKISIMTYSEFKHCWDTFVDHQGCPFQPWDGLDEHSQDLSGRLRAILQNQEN

| Structure (SMILES) | Potency | activity change, negative = inhibition |
| --- | --- | --- |
| O=C(Cc1ccccc1)Nc1nc2ccc(Cl)cc2c2nc(-c3ccco3)nn12 | 21.1 µM (active) | – |
| CC(C)NC[C@@H](O)COc1cccc2[nH]ccc12 | – | -5.82% (inactive) |
| COc1ccc(OC)c2c(=S)c3ccccc3[nH]c12 | – | 0.494% (inactive) |
| CC[C@H](C)C(=O)O[C@H]1CCC=C2C=C[C@H](C)[C@H](CC[C@@H]3C[C@H](O)CC(=O)O3)[C@H]21 | – | -7.11% (inactive) |
| COc1ccc2[nH]c(C(=O)c3ccccc3)cc2c1 | – | -14.2% (inactive) |
| COc1cccc(NC(=O)/C=C\c2ccc(Cl)cc2)c1 | – | -5.82% (inactive) |
| NC(=O)C[C@H](NC(=O)Cc1ccc(O)cc1O)C(=O)O | – | -0.659% (inactive) |
| O=C(O)[C@H]1CCCNC1 | – | 0.568% (inactive) |
| Cc1cccc(C)c1NC(=O)C[N+](C)(C)C | – | 0.241% (inactive) |
| N[C@@H](C(=O)O)c1ccc(P(=O)(O)O)cc1 | – | -4.16% (inactive) |
| N[C@]1(C(=O)O)CCc2cc(C(=O)O)ccc21 | – | -1.3% (inactive) |
| N[C@H](C(=O)O)c1ccc(C(=O)O)c(O)c1 | – | -1.27% (inactive) |
| COc1ccccc1N1CCN(CCCCN2C(=O)CCC2=O)CC1 | – | 0.809% (inactive) |
| N[C@@H](C(=O)O)[C@H](CC(=O)O)c1ccc(Cl)cc1 | – | 3.13% (inactive) |
| O=C(O)c1ccc2c3c1cccc3c(=O)n1c3ccccc3nc21 | – | 0.716% (inactive) |
| CCC(C)(C)N=C(NC#N)Nc1cccnc1 | – | 2.6% (inactive) |
| CN(CCc1ccc(Cl)c(Cl)c1)CCN1CCCC1 | – | -0.762% (inactive) |
| CC(=O)ON(C(C)=O)S(=O)(=O)c1ccc(Cl)cc1 | – | 4.31% (inactive) |
| Clc1cccc(Nc2nnc(-c3ccccc3)c3ccccc23)c1 | – | 0.264% (inactive) |
| COc1cccc(CNc2ccc3nc(-c4ccc(N)cc4)c(OC)n3n2)c1 | – | -5.54% (inactive) |

| Structure (SMILES) | Potency | activity change, negative = inhibition |
| --- | --- | --- |
| COc1cc(OC)c(C(=O)CCCCN2CCC3(CC2)NC(=O)NC3=O)cc1NS(=O)(=O)c1ccc(C(F)(F)F)cc1 | – | -2.58% (inactive) |
| COc1ccc(/C=C\C(=O)Nc2ccccc2C(=O)O)cc1OC | – | -2.52% (inactive) |
| O=C(c1c(O)c2ccc(Cl)cc2[nH]c1=O)C1CC1 | – | -3.57% (inactive) |
| NCCCNCCCCN(CCCN)/[N+]([O-])=N/O | – | 3.48% (inactive) |
| COc1ccc2c3c1O[C@H]1C[C@H](O)C=C[C@@]31CCN(C)C2 | – | -0.389% (inactive) |
| CC(=O)OCCNC(=O)c1cccnc1 | – | -1.66% (inactive) |
| NC(=NC1C2CC3CC(C2)CC1C3)Nc1ccc(I)cc1 (stereo not given) | – | -1.51% (inactive) |
| c1ccc2nc(C3=NCCN3)cnc2c1 | – | 2.5% (inactive) |
| O=C(NC[C@H]1CCCCN1)c1cc(OCC(F)(F)F)ccc1OCC(F)(F)F | – | -0.208% (inactive) |
| CN1CCN2c3ccccc3Cc3ccccc3[C@@H]2C1 | – | -5.12% (inactive) |
| Cc1c(C(=O)NN2CCCCC2)nn(-c2ccc(Cl)cc2Cl)c1-c1ccc(I)cc1 | – | -2.75% (inactive) |
| Nc1nc(Nc2ccccc2)nc2c1ncn2[C@@H]1O[C@@H](CO)[C@H](O)[C@H]1O | – | -3.92% (inactive) |
| N[C@H](C(=O)O)[C@@H]1[C@@H](C(=O)O)C1(F)F | – | -0.905% (inactive) |
| CCCCCCCCCCCCCCCC(=O)C(F)(F)F | – | -0.942% (inactive) |
| CC(=O)O[C@H](CC(=O)O)C[N+](C)(C)C | – | -3.97% (inactive) |
| CC(C)[C@@H]1[C@H]2CC[C@H](C2)[C@H]1N | – | 2.65% (inactive) |
| Cc1ccc(-c2nn(CC(C)(C)C)c3ncnc(N)c23)cc1 | – | -1.03% (inactive) |
| CS(=O)(=O)Nc1ccc([N+](=O)[O-])cc1OC1CCCCC1 | – | 3.43% (inactive) |
| Oc1cc2c(cc1O)[C@H](c1ccccc1)CNCC2 | – | -1.57% (inactive) |
| CCCCOc1cc(C[C@@H]2CNC(=O)N2)ccc1OC | – | -3.7% (inactive) |
